Activity calls are given as the source filed them. How the source made its calls: active means hit-call score of the fitted dose curve at least 0.9, where 1 is the maximum; inactive means score below 0.9.
Key:
Conditions in all cases: primary human lung fibroblasts
[1] = read-out: Plasminogen activator inhibitor-1 (PAI1), SERPINE1 (gene 5054); assay: BSK_MyoF_PAI1: BioMAP Diversity Plus: MyoF Assay for Plasminogen activator inhibitor-1 (PAI1) Biomarker Activity (AID 2284256)
Method in brief: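 MyoF lung fibroblasts, human primary; compound 24 h; PAI-1 ELISA; positive-direction fit vs DMSO baseline; parallel SRB total-protein staining for cytotoxicity.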

[2] = read-out: Interleukin-8 (IL8), CXCL8 (gene 3576); assay: BSK_MyoF_IL8: BioMAP Diversity Plus: MyoF Assay for Interleukin-8 (IL8) Biomarker Activity (AID 2284261)
Method in brief: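 Lung fibroblasts (human primary) → chemical exposure → 24 h → IL-8 measured by ELISA. Signal increase scored versus DMSO control.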

[3] = read-out: Decorin, DCN (gene 1634); assay: BSK_MyoF_Decorin: BioMAP Diversity Plus: MyoF Assay for Decorin Biomarker Activity (AID 2284265)
Method in brief: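 ELISA readout of decorin, 24 h post-dosing; primary human lung fibroblast (MyoF) culture; gain-of-signal fit vs DMSO baseline.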

[4] = BSK_MyoF_SRB: Viability Assessment in the BioMAP Diversity Plus: MyoF Assay (AID 2284267);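 further: total protein by SRB absorbance in parallel cultures as cytotoxicity measure; cells assessed 24 h after compound addition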
Method in brief: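 Confluent human lung fibroblasts were exposed to test chemicals for 24 h. Parallel wells were then fixed in 10% TCA, stained with 0.1% sulforhodamine B and measured at 560 nm. DMSO served as baseline for curve fitting.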

[5] = read-out: Matrix Metallopeptidase 1 (MMP1), MMP1 (gene 4312); assay: BSK_MyoF_MMP1: BioMAP Diversity Plus: MyoF Assay for Matrix Metallopeptidase 1 (MMP1) Biomarker Activity (AID 2284268)
Method in brief: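 Cells: human lung fibroblasts. Exposure: 24 h chemical dosing. Detection: ELISA for MMP1. Analysis: upward fitting against DMSO negative control.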

[6] = read-out: TIMP metallopeptidase inhibitor 1 (TIMP1), TIMP1 (gene 7076); assay: BSK_MyoF_TIMP1: BioMAP Diversity Plus: MyoF Assay for TIMP metallopeptidase inhibitor 1 (TIMP1) Biomarker Activity (AID 2284269)
Method in brief: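 TIMP-1 levels were determined by ELISA in human lung fibroblasts treated for 24 h. DMSO served as negative control and baseline for upward curve fitting.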

Measured: AC50

CCOC(=O)CC(=O)CCl
inactive: [1] | [2] | [3] | [4] | [5] | [6]

O=[N+]([O-])c1ccc(Nc2ccccc2)cc1
inactive: [1] | [2] | [3] | [4] | [5] | [6]

CCCCN(CCCC)C(=S)[S-].CCCCN(CCCC)C(=S)[S-].[Ni+2]
inactive: [1] | [2] | [3] | [4] | [5] | [6]

c1ccc(-c2cccc(-c3ccccc3)c2)cc1
active: [2] 20 µM | [4] 22.5 µM | [5] 8.44 µM
inactive: [1] | [3] | [6]

Cc1c([N+](=O)[O-])c(C)c([N+](=O)[O-])c(C(C)(C)C)c1[N+](=O)[O-]
active: [5] 20 µM
inactive: [1] | [2] | [3] | [4] | [6]

Cc1ccccc1OP(=O)(Oc1ccccc1C)Oc1ccccc1C
active: [1] 11.9 µM | [2] 5.42 µM | [3] 20 µM | [4] 12.8 µM | [6] 20 µM
inactive: [5]

C[C@]12CC[C@@H](O)C[C@@H]1CC[C@@H]1[C@@H]2CC[C@]2(C)C(=O)CC[C@@H]12
inactive: [1] | [2] | [3] | [4] | [5] | [6]

CCN(CC)C(=O)C(Cl)=C(C)OP(=O)(OC)OC
inactive: [1] | [2] | [3] | [4] | [5] | [6]

O=C(CCl)NCO
inactive: [1] | [3] | [4] | [5] | [6]
active: [2] 3.97 µM

CC(C)(C)c1cc([N+](=O)[O-])cc(C(C)(C)C)c1O
inactive: [2] | [3] | [4] | [5] | [6]
active: [1] 0.016 µM

CCCCCCCCCCCCN(C)C
inactive: [1] | [2] | [3] | [4] | [5] | [6]

NC(=O)CCl
inactive: [1] | [2] | [3] | [4] | [5] | [6]

COCC(=O)N(c1c(C)cccc1C)[C@H](C)C(=O)OC
inactive: [1] | [2] | [3] | [4] | [5] | [6]

O=C(O)COc1cc(Cl)c(Cl)cc1Cl
inactive: [1] | [2] | [3] | [4] | [5] | [6]

Nc1c(Oc2ccccc2)cc(O)c2c1C(=O)c1ccccc1C2=O
active: [2] 10 µM
inactive: [1] | [3] | [4] | [5] | [6]

Cc1cc(Cl)ccc1N
inactive: [1] | [2] | [3] | [4] | [5] | [6]

C=CC(Cl)CCl (centres undefined)
inactive: [2] | [3] | [5]
active: [1] 0.806 µM | [4] 9.58 µM | [6] 0.061 µM

Nc1ccc(N)cc1
inactive: [1] | [2] | [3] | [4] | [5] | [6]

Cc1cc(Cl)ccc1OC(C)C(=O)O (centres undefined)
inactive: [1] | [2] | [3] | [4] | [5] | [6]

CCOC(=O)C(SP(=S)(OC)OC)c1ccccc1 (centres undefined)
inactive: [1] | [2] | [3] | [4] | [5] | [6]

Oc1c(Br)cc(Br)cc1Br
inactive: [1] | [3] | [4] | [6]
active: [2] 13.9 µM | [5] 12.4 µM

O=S(=O)(C(Cl)(Cl)Cl)C(Cl)(Cl)Cl
inactive: [2]
active: [1] 3.03 µM | [3] 3.37 µM | [4] 3.81 µM | [5] 7.05 µM | [6] 2.93 µM

CC(C)N(C(=O)CCl)c1ccccc1
inactive: [5]
active: [1] 3.09 µM | [2] 20 µM | [3] 6 µM | [4] 3.67 µM | [6] 3.53 µM

CCOP(=O)(OCC)OC(=CCl)c1ccc(Cl)cc1Cl
active: [3] 20 µM | [4] 30.4 µM | [5] 31.7 µM
inactive: [1] | [2] | [6]

C#CCOC(=O)/C=C(C)/C=C/CC(C)CCCC(C)C (centres undefined)
inactive: [1] | [3] | [4] | [5] | [6]
active: [2] 4.33 µM

Cc1ccccc1OP(=O)(Oc1ccccc1)Oc1ccccc1
active: [1] 13.5 µM | [2] 0.731 µM | [3] 2.3 µM | [4] 20 µM | [5] 29.6 µM | [6] 0.0187 µM

CCOP(=S)(OCC)OP(=S)(OCC)OCC
inactive: [1] | [2] | [3] | [4] | [5] | [6]

c1ccc2sc(SNC3CCCCC3)nc2c1
inactive: [1] | [3] | [4] | [5] | [6]
active: [2] 6.46 µM

Cc1cc(C(C)(C)c2ccc(O)c(C)c2)ccc1O
inactive: [1] | [2] | [3] | [6]
active: [4] 13.7 µM | [5] 15.7 µM

Source: PubChem BioAssay (EPA / NIEHS)
